According to PubChem BioAssay:
Activity calls are given as the source filed them.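 Rule for the calls, unless noted: active = visual image review flags a hit and inhibition of aggregation exceeds 20%; inconclusive = visual hit but inhibition at or below 20%; inactive = no hit on visual image review.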

Experiments:
[1] = inhibitors of TNFa-induced NFkB p65 translocation, primary screen, imaging, HUVEC, MLSMR starter and 10KST1 sets (AID 438;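 active = inhibition above 20% together with a positive visual image hit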;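 note: compound added about 3h40 before a 20 min TNFalpha stimulation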;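 for inhibition: signal is the nuclear over cytoplasmic p65 intensity ratio per well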); details: HUVEC TNFa-induced p65 nuclear translocation; cell count: measured here: nuclei count (cytotoxicity indicator), at 2.08 µM; inhibition: at 2 µM, stronger effect = higher value, 0% TNFa-plus-vehicle, 100% no-TNFa wells
[2] = inhibitors of mutant huntingtin aggregation, primary screen, imaging, exon1htt(103Q)mCFP cells, high-content imaging (AID 483); details: exon1htt(103Q)mCFP cell line, aggregate imaging, at 2 µM; inhibition of aggregation: stronger effect = higher value; nuclei count: measured here: cell count, toxicity;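 note: compound exposure lasted 3 days before fixation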;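 for nuclei count: percent of the per-plate median nuclei count of sample wells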
[3] = inhibitors of E-selectin induction by TNFa, primary screen, imaging, HUVEC, immunofluorescence, MLSMR starter and 10KST1 sets (AID 487;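 active = visually confirmed hit in the image check and inhibition above 20%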;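 for inhibition: signal is fraction of cell area covered by stained E-selectin grains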;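 for nuclei count: 100% = median nuclei count of all wells on the same plate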); details: HUVEC TNFalpha-induced E-selectin immunofluorescence imaging, at 2 µM; inhibition: stronger effect = higher value; nuclei count: measured here: cell number, toxicity
[4] = target: Voltage-gated potassium channel subunit beta-2 (Rattus norvegicus) (UniProt P62483); assay: KvBeta enzyme negative modulators, primary screen, biochemical, NADPH fluorescence (AID 622;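 active = fluorescence slope higher than the sample average by over 3 SD, cut at about -0.22 in these data, passing the limit was not always enough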;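 note: slope of raw intensity against log time taken from 70 to 1610 s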); details: recombinant KvBeta, 4-cyanobenzaldehyde reduction, at 10 µM, stronger effect = higher value
Sequence of Voltage-gated potassium channel subunit beta-2 (Rattus norvegicus) (P62483 whole entry, looked up): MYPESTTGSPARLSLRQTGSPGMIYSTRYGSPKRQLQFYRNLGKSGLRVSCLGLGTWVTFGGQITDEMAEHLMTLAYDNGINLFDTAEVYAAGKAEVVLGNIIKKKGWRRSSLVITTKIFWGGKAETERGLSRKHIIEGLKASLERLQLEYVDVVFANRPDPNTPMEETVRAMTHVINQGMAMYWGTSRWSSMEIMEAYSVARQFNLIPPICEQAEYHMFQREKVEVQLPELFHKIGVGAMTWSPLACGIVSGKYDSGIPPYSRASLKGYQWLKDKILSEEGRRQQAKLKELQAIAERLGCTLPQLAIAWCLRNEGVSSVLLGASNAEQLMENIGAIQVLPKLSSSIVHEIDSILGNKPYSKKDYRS

[5] = target: Voltage-gated potassium channel subunit beta-2 (Rattus norvegicus) (UniProt P62483); assay: KvBeta positive modulators, primary screen, biochemical, NADPH fluorescence (AID 623;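 active = NADPH fluorescence slope more negative than the mean of all samples by about 3 SD, 99.7% confidence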;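 note: fluorescence intensity change per second fitted from 20 to 320 s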); details: Recombinant KvBeta, NADPH fluorescence decrease slope, 10 min; at 10 µM; stronger effect = lower value
[6] = target: Alpha-2C adrenergic receptor (Homo sapiens) (UniProt P18825); assay: modulators of alpha2C/GIRK thallium flux, primary screen, cell-based, HEK293 alpha2C/GIRK1/2 (AID 624;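 active = fluorescence slope after compound addition differing from the mean of all screened samples at 99.7% confidence, in either direction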;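 note: slope of fluorescence ratio to pre-addition baseline per second over 15 to 24 s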); details: thallium flux BTC fluorescence, at 10 µM, actives lie on both sides
Sequence of Alpha-2C adrenergic receptor (Homo sapiens) (P18825 whole entry, looked up): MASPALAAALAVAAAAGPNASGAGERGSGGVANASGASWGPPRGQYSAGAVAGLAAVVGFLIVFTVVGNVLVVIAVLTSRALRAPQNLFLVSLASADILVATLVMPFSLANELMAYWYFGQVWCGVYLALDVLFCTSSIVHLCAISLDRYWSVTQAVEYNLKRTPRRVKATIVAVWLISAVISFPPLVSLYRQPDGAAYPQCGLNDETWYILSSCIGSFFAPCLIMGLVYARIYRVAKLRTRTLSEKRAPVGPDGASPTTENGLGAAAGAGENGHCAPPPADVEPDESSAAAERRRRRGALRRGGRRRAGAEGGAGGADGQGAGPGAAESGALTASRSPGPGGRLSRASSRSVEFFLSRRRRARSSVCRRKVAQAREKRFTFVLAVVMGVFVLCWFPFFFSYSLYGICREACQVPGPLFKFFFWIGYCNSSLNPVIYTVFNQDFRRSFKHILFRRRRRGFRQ

[7] = inhibitors of Sendai virus-induced IRF3 signaling, primary screen, TLR/RLR signaling modifier project, cell-based, Sendai virus stimulus, luciferase, 10K MLSCN set (AID 602276;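 active = inhibition at or above 50% at 10 µM; inactive = inhibition below 50%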;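 note: firefly luciferase from ISG56 promoter only with Renilla not read in this screen; 0% = Sendai virus plus DMSO and 100% = medium plus DMSO without virus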); details: HEK293 RL24 IRF3 luciferase reporter, at 10 µM, stronger effect = higher value
[8] = inhibitors of poly I:C-induced TLR3 signaling, primary screen, cell-based, poly I:C stimulus, luciferase, 10K MLSCN set (AID 602277;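 active = inhibition of the reporter signal at or above 50%; inactive = inhibition below 50%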); details: HEK293-TLR3 RL24 IRF3 luciferase reporter, at 10 µM, stronger effect = higher value

| SMILES | cell count [1] | inhibition [1] | inhibition of aggregation [2] | nuclei count [2] | inhibition [3] | nuclei count [3] | fluorescence slope [4] | NADPH fluorescence slope [5] | slope [6] | inhibition [7] | inhibition [8] |
| --- | --- | --- | --- | --- | --- | --- | --- | --- | --- | --- | --- |
| CCCCCOc1ccc(C2NC(=O)NC2=O)cc1 (stereo not drawn) | 804 | -5.5% (inactive) | -5.5% (inactive) | 107% | -50.9% (inactive) | 121% | -0.561 (inactive) | -4.1e-05 (inactive) | 0.00708 (inactive) | -12.1% (inactive) | -2.6% (inactive) |
| CCOC(=O)c1[nH]nc(N)c1NC(=O)c1ccc(Cl)cc1Cl | 554 | -4.9% (inactive) | 3.8% (inactive) | 99.2% | -238% (inactive) | 134% | -0.456 (inactive) | 8.2e-05 (inactive) | 0.00589 (inactive) | -16.4% (inactive) | -22.5% (inactive) |
| C=CCn1c(-c2ccc(OC)cc2)nc2ccccc21 | 386 | -3.5% (inactive) | 1% (inactive) | 96.1% | -24.9% (inactive) | 86.4% | -0.488 (inactive) | -4.7e-05 (inactive) | 0.0046 (inactive) | -24.1% (inactive) | -54.6% (inactive) |
| CC(C)Cn1c(CN2CCN(c3ccccc3F)CC2)nc2c1c(=O)[nH]c(=O)n2C | 664 | -7.7% (inactive) | -8.3% (inactive) | 101% | -7.3% (inactive) | 103% | -0.521 (inactive) | -3.3e-05 (inactive) | 0.00688 (inactive) | 10.6% (inactive) | 19.7% (inactive) |
| Cc1ccc(C)c2[nH]c(=O)c(CN(CCN3CCCC3)C(=O)Nc3cccc(Cl)c3)cc12 | 562 | -4.7% (inactive) | 13.8% (inactive) | 67.7% | -35.9% (inactive) | 94.3% | -0.544 (inactive) | -6.8e-05 (inactive) | 0.00448 (inactive) | -139% (inactive) | 78.9% (active) |
| CCN(CC)C(=O)C1CCCN(Cc2ccc(N(C)C)cc2)C1 (stereo not drawn) | 376 | 0% (inactive) | -25.6% (inactive) | 99% | -48.8% (inactive) | 124% | -0.462 (inactive) | 7.7e-05 (inactive) | 0.00605 (inactive) | 17.9% (inactive) | 26.8% (inactive) |
| COc1ccccc1CNC(=O)Nc1cccs1 | 546 | -6.3% (inactive) | 9.4% (inactive) | 118% | -30.8% (inactive) | 123% | -0.45 (inactive) | 8.3e-06 (inactive) | 0.0111 (inactive) | -0.521% (inactive) | -0.402% (inactive) |
| CCC(C)(NC(=O)CNC(C)=O)C(=O)NC1CCCCC1 (stereo not drawn) | 610 | -15.7% (inactive) | -1.1% (inactive) | 122% | -24.9% (inactive) | 116% | -0.472 (inactive) | -0.000295 (inactive) | 0.00509 (inactive) | -6.71% (inactive) | -2.23% (inactive) |
| Cc1nc2ccccc2c2c1C(=O)N(CCC1=CCCCC1)C2=O | 410 | 1.6% (inactive) | -3.7% (inactive) | 74.1% | -54.2% (inactive) | 108% | -0.407 (inactive) | -4.4e-05 (inactive) | 0.00396 (inactive) | 11.5% (inactive) | 42.1% (inactive) |
| CCN(CC)CCn1c2ccccc2c2nc(C)sc21 | 613 | -3.3% (inactive) | -5% (inactive) | 98.7% | 34% (inactive) | 86.3% | -0.622 (inactive) | -3.9e-06 (inactive) | 0.00718 (inactive) | 16.1% (inactive) | 21.2% (inactive) |
| COc1ccc(N2CCN(CCCNS(=O)(=O)c3c(C)noc3/C=C/N(C)C)CC2)cc1 | 561 | 8.7% (inactive) | -4.3% (inactive) | 101% | -36.7% (inactive) | 73.9% | -0.54 (inactive) | -6e-05 (inactive) | 0.00583 (inactive) | 3.23% (inactive) | 38.9% (inactive) |
| COC(=O)c1sc(S(=O)(=O)NCc2cccs2)c(C(=O)OC)c1C | 608 | -16.4% (inactive) | 0.4% (inactive) | 85.3% | 12.1% (inactive) | 101% | -0.452 (inactive) | -3.4e-06 (inactive) | 0.00602 (inactive) | -0.645% (inactive) | 30.7% (inactive) |
| COc1ccc(S(=O)(=O)N2CCCC2C(=O)Nc2ccc(C)cc2)cc1 (stereo not drawn) | 469 | 42.3% (active) | -25% (inactive) | 130% | -11.9% (inactive) | 73.3% | -0.498 (inactive) | -5.1e-05 (inactive) | 0.00758 (inactive) | 12.2% (inactive) | 7.96% (inactive) |
| CCCC1(C(=O)OCC)NC(c2ccc(N(C)C)cc2)C2C(=O)N(c3ccc(F)cc3)C(=O)C21 (stereo not drawn) | 505 | -10% (inactive) | 30.1% (inactive) | 69.8% | 1.4% (inactive) | 134% | -0.398 (inactive) | 1e-06 (inactive) | 0.00411 (inactive) | 8.99% (inactive) | 23.9% (inactive) |
| CCOc1ccc(C2CC(=O)NC3=C2C(=O)CCC3)cc1Cl (stereo not drawn) | 481 | 10% (inactive) | 5.5% (inactive) | 106% | -1.1% (inactive) | 110% | -0.407 (inactive) | -3.2e-05 (inactive) | 0.00268 (inactive) | 5.45% (inactive) | 13.2% (inactive) |
| O=C(CN1C(=O)c2ccccc2S1(=O)=O)NCc1ccccn1 | 643 | 0% (inactive) | -6.2% (inactive) | 90.1% | 5% (inactive) | 119% | -0.61 (inactive) | 4e-06 (inactive) | 0.00685 (inactive) | 13.6% (inactive) | 26.2% (inactive) |
| COc1cc(NC(=O)CN(c2cc(C)cc(C)c2)S(=O)(=O)c2c(C)noc2C)cc(OC)c1 | 541 | 2.3% (inactive) | -25% (inactive) | 80.6% | -42.2% (inactive) | 118% | -0.619 (inactive) | 2.8e-05 (inactive) | 0.00758 (inactive) | 18.7% (inactive) | 19.5% (inactive) |
| CC(=O)c1cccc(NC(=O)CCOc2ccccc2)c1 | 580 | 7.4% (inactive) | 6% (inactive) | 101% | 1.3% (inactive) | 119% | -0.428 (inactive) | 4.3e-05 (inactive) | 0.00322 (inactive) | -37.6% (inactive) | -83.6% (inactive) |
| Cn1cc(Br)c(C(=O)NC2CCCCC2)n1 | 483 | -5.1% (inactive) | -0.3% (inactive) | 105% | -145% (inactive) | 238% | -0.408 (inactive) | 1.7e-05 (inactive) | 0.00924 (inactive) | 7.35% (inactive) | 5.88% (inactive) |
| O=C(c1cnccn1)N(c1ccccc1)C1(C(=O)NC2CCCC2)CCCCC1 | 630 | -15.7% (inactive) | 4.8% (inactive) | 96.4% | -31.9% (inactive) | 116% | -0.518 (inactive) | -5.8e-05 (inactive) | 0.00495 (inactive) | 6.65% (inactive) | 16.5% (inactive) |
| Cc1ccccc1-c1nc(Cc2ccccc2)no1 | 434 | -9.1% (inactive) | 12.9% (inactive) | 87.9% | 31.1% (inactive) | 93.2% | -0.341 (inactive) | -3.8e-05 (inactive) | 0.00721 (inactive) | -43.9% (inactive) | -184% (inactive) |
| COc1ccc(N2C(=O)CC(N3CCCC4CCCCC43)C2=O)cc1 (stereo not drawn) | 577 | -11.4% (inactive) | 3.7% (inactive) | 107% | -13.4% (inactive) | 79.8% | -0.423 (inactive) | -3.7e-05 (inactive) | 0.00354 (inactive) | 8.26% (inactive) | 35.7% (inactive) |
| COc1ccc(S(=O)(=O)Nc2ccc3c(c2)OCO3)cc1Cl | 625 | 7% (inactive) | -18.4% (inactive) | 101% | -9.8% (inactive) | 101% | -0.392 (inactive) | -6.9e-05 (inactive) | 0.00299 (inactive) | 10.6% (inactive) | 12.9% (inactive) |
| O=C(O)CC(NC(=O)c1ccccc1NC(=O)c1ccccc1)C(=O)O (stereo not drawn) | 284 | -0.3% (inactive) | 8.8% (inactive) | 111% | 22.6% (inactive) | 90% | -0.403 (inactive) | 1.9e-05 (inactive) | 0.00592 (inactive) | -6.91% (inactive) | -15.2% (inactive) |
| COc1ccc(CC(=O)NCc2nnc(SCC(=O)Nc3nccs3)n2-c2ccccc2)cc1 | 640 | 5.8% (inactive) | 17.6% (inactive) | 98.3% | -36.8% (inactive) | 122% | -0.558 (inactive) | -2.9e-05 (inactive) | 0.00708 (inactive) | 12% (inactive) | 33.9% (inactive) |
| CCCCNc1cc(C)oc(=O)c1C(C)=O | 590 | 10.2% (inactive) | 11.4% (inactive) | 97.3% | -81% (inactive) | 123% | -0.443 (inactive) | 2e-05 (inactive) | 0.006 (inactive) | -0.373% (inactive) | 22.9% (inactive) |
| COc1ccc(C(O)C(CN2CCOCC2)c2ccccc2)cc1F (stereo not drawn) | 337 | -1.6% (inactive) | -2.1% (inactive) | 102% | -20.8% (inactive) | 104% | -0.493 (inactive) | 1.8e-06 (inactive) | 0.0062 (inactive) | 13.7% (inactive) | 17.9% (inactive) |
| Cc1cc(C)c(NC(=O)CSc2nnc(-c3ccncc3)n2Cc2ccco2)c(C)c1 | 412 | -5% (inactive) | -19.2% (inactive) | 111% | -107% (inactive) | 113% | -0.335 (inactive) | -3.5e-05 (inactive) | 0.00447 (inactive) | 5.1% (inactive) | 10.2% (inactive) |
